{"source": "PubChem BioAssay AID1851", "about": "(National Center for Advancing Translational Sciences (NCATS), 2009)", "note": "The campaign covered roughly 16,000 compounds. About 5,100 (32%) were called active. Not shown: some 25% with an inconclusive outcome. Calls follow the shape of the dose curve; as a rule, active = well fitted curve in the direction sought with a large enough effect; inconclusive = small, poorly fitted or top-dose-only effect, or effect the other way; inactive = no such curve, though single readings can be large or run the other way. The list shows a part of the results. % is scaled to controls: 0 for no effect and ±100 for the full control effect."}
{"molecular_target": "Cytochrome P450 3A4 (Homo sapiens) (UniProt P08684)", "sequence (P08684 whole entry, looked up)": "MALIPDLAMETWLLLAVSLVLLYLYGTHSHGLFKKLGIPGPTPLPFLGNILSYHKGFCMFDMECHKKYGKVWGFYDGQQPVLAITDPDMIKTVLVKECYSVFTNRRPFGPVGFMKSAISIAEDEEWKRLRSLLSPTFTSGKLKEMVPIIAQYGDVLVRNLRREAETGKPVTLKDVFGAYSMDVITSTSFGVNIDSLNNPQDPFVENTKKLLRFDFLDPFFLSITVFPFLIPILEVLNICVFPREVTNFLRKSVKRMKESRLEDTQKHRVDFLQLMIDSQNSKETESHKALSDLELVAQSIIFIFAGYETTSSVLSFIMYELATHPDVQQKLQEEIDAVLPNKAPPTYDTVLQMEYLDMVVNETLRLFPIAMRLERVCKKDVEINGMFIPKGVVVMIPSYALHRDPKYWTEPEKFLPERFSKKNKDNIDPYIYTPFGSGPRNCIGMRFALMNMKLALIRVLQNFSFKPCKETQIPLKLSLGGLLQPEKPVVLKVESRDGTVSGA", "assay": "Cytochrome panel assay with activity outcomes", "details": "recombinant CYP, pro-luciferin dealkylation, luminescence, p450-cyp3a4; series mostly up to 57.1 µM"}
{"smiles": "CS(=O)(=O)N1CCC2(CC1)CN(c1ccc(-c3ccccc3)cc1)C2", "AC50": "inactive"}
{"smiles": "Cc1sc(NC(=O)c2ccco2)c(C(c2cccnc2)N2CCN(C)CC2)c1C", "note": "(centres undefined)", "activity, negative = inhibition": "-28.9% [at 2.29 µM] (inactive)"}
{"smiles": "O=C(c1csnn1)N1CCC2(CCCN(Cc3ccccc3)C2)CC1", "AC50": "inactive"}
{"smiles": "COC(=O)[C@@]1(Cc2ccc(OC)cc2)[C@H]2c3cc(C(=O)N(C)C)[nH]c3C[C@H]2CN1C(=O)c1ccccc1", "AC50": "1.58 µM (active)"}
{"smiles": "COC(=O)C(NNc1ccccc1)(NC(=O)c1ccccc1F)C(F)(F)F", "note": "(centres undefined)", "AC50": "1.58 µM (active)"}
{"smiles": "Cc1noc(C)c1-c1cncnc1NC1CC1", "AC50": "7.94 µM (active)"}
{"smiles": "Cn1c(=O)c2[nH]c(/N=N\\N3CCN(CCO)CC3)nc2n(C)c1=O", "activity, negative = inhibition": "-17% [at 11.4 µM] (inactive)"}
{"smiles": "CC(=O)c1c(N2CCC(C(N)=O)CC2)nc(=S)n(-c2ccccc2)c1C", "activity, negative = inhibition": "28.2% [at 2.29 µM] (inactive)"}
{"smiles": "CN1CCC2(CC1)CCN(C(=O)c1ccncc1)CC2", "AC50": "inactive"}
{"smiles": "N[C@@H](CSCc1ccc(I)cc1)C(=O)O", "activity, negative = inhibition": "-8.11% [at 11.4 µM] (inactive)"}
{"smiles": "COc1ccc(-n2c(=O)cnc3cnc(N4CCNCC4)nc32)cc1", "AC50": "inactive"}
{"smiles": "Cc1ccc(C(=O)COC(=O)c2ccccc2N2C(=O)C3C4CCC(C4)C3C2=O)cc1C", "note": "(centres undefined)", "AC50": "12.6 µM (active)"}
{"smiles": "CC(=O)N(CC(O)CN(C(C)=O)c1c(I)c(C(=O)NC[C@@H](O)CO)c(I)c(C(=O)NC[C@@H](O)CO)c1I)c1c(I)c(C(=O)NC[C@@H](O)CO)c(I)c(C(=O)NC[C@@H](O)CO)c1I", "AC50": "inactive"}
{"smiles": "Clc1ccccc1OCCCCN1CCCC1", "AC50": "inactive"}
{"smiles": "Cc1ccc(NC2c3ncccc3C(=O)N2Cc2ccc(F)cc2)cc1", "note": "(centres undefined)", "AC50": "4.47 µM (active)"}
{"smiles": "COC(=O)c1ccc(Oc2nc(N(C)C)nc(N3CCOCC3)n2)cc1", "activity, negative = inhibition": "14.7% [at 11.4 µM] (inactive)"}
{"smiles": "COc1ccc2[nH]cc(CCNc3ncnc4ccc(-c5cccnc5)cc34)c2c1", "AC50": "1 µM (active)"}
{"smiles": "CCNc1ncc2ncc(=O)n(C3CC3)c2n1", "AC50": "inactive"}
{"smiles": "CCS(=O)(=O)c1ccc(C(=O)Nc2ccccc2)c(Cl)c1Cl", "AC50": "5.01 µM (active)"}
{"smiles": "COc1ncc2nc(CCc3ccccc3)c(=O)n(C)c2n1", "AC50": "inactive"}
{"smiles": "Cn1cccc1C(=O)N1CCC[C@@]2(CCN(c3ccccc3)C2)C1", "AC50": "10 µM (active)"}
{"smiles": "CCOC(=O)C1CCN(Cc2cnc(Oc3ccc(OC)cc3)s2)CC1", "AC50": "inactive"}
{"smiles": "COc1ccc(-n2c(=O)c(-c3cc(F)cc(F)c3)nc3cncnc32)cc1", "AC50": "12.6 µM (active)"}
{"smiles": "O=C(CCc1ccc(O)cc1)c1c(O)cc(O)cc1O", "AC50": "10 µM (active)"}
{"smiles": "S=c1[nH]nc(CCc2ccccc2)n1Cc1ccccc1", "AC50": "7.94 µM (active)"}
{"smiles": "CCOC(=O)c1ccc(NC(=O)C2CCCO2)cc1", "note": "(centres undefined)", "activity, negative = inhibition": "-7.73% [at 11.4 µM] (inactive)"}
{"smiles": "O=C(c1cc(C(F)(F)F)cc(C(F)(F)F)c1)N1CCC2(CC1)CCN(c1ncccn1)CC2", "AC50": "inactive"}
{"smiles": "C/C(=N/NC(=O)c1cccs1)c1ccc(NC(=O)COc2ccc(Cl)cc2Cl)cc1", "activity, negative = inhibition": "-10.1% [at 2.29 µM] (inactive)"}
{"smiles": "CCC(C)NC(=O)C1c2cc(OC)c(OC)cc2C(=O)N(C)C1c1cccs1", "note": "(centres undefined)", "AC50": "5.62 µM (active)"}
{"smiles": "Clc1ccccc1-c1nc(-n2ccnc2)c2ccccc2n1", "AC50": "0.501 µM (active)"}
{"smiles": "COc1nc(Cl)nc(Cl)c1Cl", "note": "(tested in a mixture with another compound)", "activity, negative = inhibition": "3.03% [at 11.4 µM] (inactive)"}
{"smiles": "Cn1c(C(=O)O)c(CC(=O)NCc2cccnc2)c2ccccc21", "AC50": "inactive"}
{"smiles": "CC(C)[C@H](NC(=O)OC(C)(C)C)[C@@H](O)CC(=O)C(C)(C)C", "activity, negative = inhibition": "-11% [at 11.4 µM] (inactive)"}
{"smiles": "CCCCOc1ccc(CNn2c(C)nc3ccccc3c2=O)cc1", "AC50": "1.58 µM (active)"}
{"smiles": "CNc1ncnc2c1ncn2[C@@H]1O[C@H](CO)[C@@H](O)[C@@H]1O", "AC50": "inactive"}
{"smiles": "CSc1ccc(S(=O)(=O)Nc2ccc3c4c(cccc24)CC3)cc1", "AC50": "5.01 µM (active)"}
{"smiles": "O=C(Nc1ccccc1)N1CC2(CCN(C(=O)c3cnccn3)CC2)C1", "AC50": "inactive"}
{"smiles": "O=C1C2C3C=CC(C2C(=O)N1CN1CCOCC1)C1C2C(=O)N(CN4CCOCC4)C(=O)C2C31", "note": "(centres undefined)", "activity, negative = inhibition": "-1.18% [at 11.4 µM] (inactive)"}
{"smiles": "Cc1cc(/C=N/n2cnnc2)c(C)n1-c1ccc(OCc2ccccc2F)cc1", "AC50": "0.224 µM (active)"}
{"smiles": "COC(=O)[C@H](CCSC)NC(=O)C/C=C\\[C@@H](C)[C@@H](CO)OC", "activity, negative = inhibition": "-14.3% [at 11.4 µM] (inactive)"}
{"smiles": "CC1CC(C)CN(C(=O)CSc2nnc(CSc3ncccn3)n2C)C1", "note": "(centres undefined)", "activity, negative = inhibition": "3.75% [at 2.29 µM] (inactive)"}
{"smiles": "COc1cccc(N=c2oc3c(C)ncc(CO)c3cc2C(N)=O)c1", "AC50": "17.8 µM (active)"}
{"smiles": "Cc1cc(N)c2ccccc2[n+]1CCCCCCCCCCCCCC[n+]1c(C)cc(N)c2ccccc21", "AC50": "10 µM (active)"}
{"smiles": "C/C(=N/O)[C@@H]1C[C@H](CC(=O)O)C1(C)C", "activity, negative = inhibition": "-25.4% [at 11.4 µM] (inactive)"}
{"smiles": "Cn1cccc1C(=O)N1CCC2(CCCN(c3cccc(-c4ccccc4)c3)C2)CC1", "AC50": "10 µM (active)"}
{"smiles": "C(=Nc1cnc2ccccc2c1)c1ccc2ccccc2n1", "activity, negative = inhibition": "-12.4% [at 11.4 µM] (inactive)"}
{"smiles": "O=C(NCCO)c1ccc(Cl)cc1", "activity, negative = inhibition": "-18% [at 11.4 µM] (inactive)"}
{"smiles": "O=C(O)c1cc(-c2ccc(-c3ccccc3)cc2)nc2cc3ccccc3cc12", "activity, negative = inhibition": "2.43% [at 11.4 µM] (inactive)"}
{"smiles": "CC(=O)NCCNc1nc(-c2ccc3c(c2)OCO3)nc2ccccc12", "AC50": "3.98 µM (active)"}
